According to PubChem BioAssay AID1159580 (chemical genetic matrix, 2015):
The whole screen tested about 5,500 compounds, of which about 2,000 (36%) were called active. Another 18% or so got no clear call; they are omitted. No stated cut-off is given here; in the data, active means normalized growth mostly below about 0.91 (no sharp cut-off); inconclusive means no clear call, values can overlap the other calls; inactive means mostly above about 0.92. The list shows a part of the results.

Test: chemical genetic growth profiling, strain panel (AID 1159580);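 further: tested at 20 µM; growth read once vehicle control cultures reached saturation at 30 °C; 1 = growth at the plate median or of vehicle wells; lower values mean less growth of the strain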
Settings: growth OD

Measured: normalized growth

CCn1cc(C(=O)O)c(=O)c2cnc(N3CCNCC3)nc21
inactive: S. cerevisiae deletion strains, locus YKL009W, strain mrt4, active compounds read low 1.03 | S. cerevisiae deletion strains, locus YKL068W, active compounds read low 0.994 | S. cerevisiae deletion strains, locus YKL085W, strain MDH1 (second series), active compounds read low 0.984 | S. cerevisiae deletion strains, locus YKL085W, strain MDH1, active compounds read low 0.984 | S. cerevisiae deletion strains, locus YKL160W, strain elf1, active compounds read low 1.03 | S. cerevisiae deletion strains, locus YKL190W, strain CNB1, active compounds read low 1 | S. cerevisiae deletion strains, locus YKR001C, strain vps1, active compounds read low 1.02 | S. cerevisiae deletion strains, locus YKR026C, strain gcn3, active compounds read low 1.01 | S. cerevisiae deletion strains, locus YKR091W, strain srl3, active compounds read low 1 | S. cerevisiae deletion strains, locus YLL001W, strain dnm1, active compounds read low 1.01 | S. cerevisiae deletion strains, locus YLL026W, active compounds read low 1.02 | S. cerevisiae deletion strains, locus YLL041C, strain sdh2, active compounds read low 1.01 | S. cerevisiae deletion strains, locus YLR027C, strain aat2, active compounds read low 1.01 | S. cerevisiae deletion strains, locus YLR039C, strain RIC1, active compounds read low 0.942 | S. cerevisiae deletion strains, locus YLR058C, strain SHM2, active compounds read low 0.988 | S. cerevisiae deletion strains, locus YLR102C, strain apc9, active compounds read low 0.993 | S. cerevisiae deletion strains, locus YLR113W, strain HOG1, active compounds read low 1.02 | S. cerevisiae deletion strains, locus YLR221C, strain rsa3, active compounds read low 1 | S. cerevisiae deletion strains, locus YLR258W, strain gsy2, active compounds read low 1.04 | S. cerevisiae deletion strains, locus YLR262C, strain YPT6 (second series), active compounds read low 0.992 | S. cerevisiae deletion strains, locus YLR262C, strain YPT6, active compounds read low 0.975 | S. cerevisiae deletion strains, locus YLR268W, strain sec22, active compounds read low 0.991 | S. cerevisiae deletion strains, locus YLR320W, strain mms22, active compounds read low 0.968 | S. cerevisiae deletion strains, locus YLR330W, strain CHS5, active compounds read low 0.981 | S. cerevisiae deletion strains, locus YLR342W, strain FKS1 (second series), active compounds read low 0.96 | S. cerevisiae deletion strains, locus YLR342W, strain FKS1, active compounds read low 1.02 | S. cerevisiae deletion strains, locus YLR357W, strain rsc2, active compounds read low 1.01 | S. cerevisiae deletion strains, locus YLR370C, strain arc18, active compounds read low 1.02 | S. cerevisiae deletion strains, locus YLR371W, strain rom2, active compounds read low 0.981 | S. cerevisiae deletion strains, locus YLR384C, strain iki3, active compounds read low 0.999 | S. cerevisiae deletion strains, locus YLR418C, strain cdc73, active compounds read low 0.951 | S. cerevisiae deletion strains, locus YML016C, strain PPZ1, active compounds read low 0.977 | S. cerevisiae deletion strains, locus YML032C, strain rad52, active compounds read low 1 | S. cerevisiae deletion strains, locus YML120C, strain ndi1, active compounds read low 1.03 | S. cerevisiae deletion strains, locus YML124C, strain tub3, active compounds read low 0.985 | S. cerevisiae deletion strains, locus YMR058W, strain fet3, active compounds read low 1.01 | S. cerevisiae deletion strains, locus YMR078C, strain ctf18, active compounds read low 0.98 | S. cerevisiae deletion strains, locus YMR125W, strain sto1, active compounds read low 1.02 | S. cerevisiae deletion strains, locus YMR129W, active compounds read low 1.01 | S. cerevisiae deletion strains, locus YMR205C, strain PFK2, active compounds read low 1 | S. cerevisiae deletion strains, locus YMR223W, strain ubp8, active compounds read low 0.983 | S. cerevisiae deletion strains, locus YMR231W, strain pep5, active compounds read low 1.01 | S. cerevisiae deletion strains, locus YMR263W, strain SAP30, active compounds read low 1.01 | S. cerevisiae deletion strains, locus YMR307W, strain GAS1, active compounds read low 1.01 | S. cerevisiae deletion strains, locus YNL067W, strain RPL9B, active compounds read low 1.03 | S. cerevisiae deletion strains, locus YNL071W, strain lat1, active compounds read low 1.01 | S. cerevisiae deletion strains, locus YNL128W, strain TEP1, active compounds read low 0.977 | S. cerevisiae deletion strains, locus YNL153C, strain GIM3, active compounds read low 1.06 | S. cerevisiae deletion strains, locus YNL183C, strain NPR1, active compounds read low 0.997 | S. cerevisiae deletion strains, locus YNL209W, strain ssb2, active compounds read low 1 | S. cerevisiae deletion strains, locus YNL233W, strain BNI4, active compounds read low 1.02 | S. cerevisiae deletion strains, locus YNL248C, strain rpa49, active compounds read low 1.04 | S. cerevisiae deletion strains, locus YNL250W, strain rad50, active compounds read low 0.964 | S. cerevisiae deletion strains, locus YNL271C, strain bni1, active compounds read low 0.979 | S. cerevisiae deletion strains, locus YNL298W, strain CLA4, active compounds read low 0.978 | S. cerevisiae deletion strains, locus YNL307C, strain MCK1, active compounds read low 0.991 | S. cerevisiae deletion strains, locus YNL322C, strain KRE1 (second series), active compounds read low 1.04 | S. cerevisiae deletion strains, locus YNL322C, strain KRE1, active compounds read low 0.997 | S. cerevisiae deletion strains, locus YNR049C, strain mso1, active compounds read low 1.01 | S. cerevisiae deletion strains, locus YNR052C, strain pop2, active compounds read low 0.979 | S. cerevisiae deletion strains, locus YOL006C, strain TOP1, active compounds read low 1.07 | S. cerevisiae deletion strains, locus YOL012C, strain htz1 0.676 | S. cerevisiae deletion strains, locus YOL147C, strain pex11, active compounds read low 0.991 | S. cerevisiae deletion strains, locus YOR001W, strain rrp6, active compounds read low 1 | S. cerevisiae deletion strains, locus YOR061W, strain CKA2, active compounds read low 0.988 | S. cerevisiae deletion strains, locus YOR069W, strain VPS5, active compounds read low 0.984 | S. cerevisiae deletion strains, locus YOR070C, strain gyp1, active compounds read low 1.02 | S. cerevisiae deletion strains, locus YOR080W, strain dia2, active compounds read low 1.02 | S. cerevisiae deletion strains, locus YOR083W, strain WHI5, active compounds read low 0.993 | S. cerevisiae deletion strains, locus YOR106W, strain vam3, active compounds read low 1.04 | S. cerevisiae deletion strains, locus YOR136W, strain idh2, active compounds read low 0.995 | S. cerevisiae deletion strains, locus YOR144C, strain elg1, active compounds read low 0.988 | S. cerevisiae deletion strains, locus YOR184W, strain ser1, active compounds read low 1 | S. cerevisiae deletion strains, locus YOR231W, strain MKK1, active compounds read low 1.03 | S. cerevisiae deletion strains, locus YOR265W, strain rbl2, active compounds read low 1.02 | S. cerevisiae deletion strains, locus YOR270C, strain vph1, active compounds read low 1.16 | S. cerevisiae deletion strains, locus YOR290C, strain snf2, active compounds read low 1.04 | S. cerevisiae deletion strains, locus YOR316C, strain cot1, active compounds read low 0.99 | S. cerevisiae deletion strains, locus YPL051W, strain arl3, active compounds read low 1.02 | S. cerevisiae deletion strains, locus YPL078C, strain atp4, active compounds read low 1.04 | S. cerevisiae deletion strains, locus YPL106C, strain sse1, active compounds read low 1.01 | S. cerevisiae deletion strains, locus YPL240C, strain hsp82, active compounds read low 1 | S. cerevisiae deletion strains, locus YPL256C, strain CLN2, active compounds read low 1.08 | S. cerevisiae deletion strains, locus YPR119W, strain clb2, active compounds read low 0.993 | S. cerevisiae deletion strains, locus YPR141C, strain kar3, active compounds read low 0.981 | S. cerevisiae deletion strains, locus YPR163C, strain tif3, active compounds read low 0.984 | S. cerevisiae deletion strains, locus YPR167C, strain met16, active compounds read low 0.979 | S. cerevisiae deletion strains, strain wtn01, active compounds read low 0.982 | S. cerevisiae strains, strain wild type, active compounds read low 0.998
